Results taken from PubChem BioAssay AID2283162 (EPA ToxCast).
Inconclusive results are not listed. Activity calls are given as the source filed them. The calls were made as follows: active = hit-call score of the fitted dose curve at least 0.9, where 1 is the maximum; inconclusive = response in the unintended direction; inactive = score below 0.9.

What follows are molecules tested against human Insulin-like Growth Factor 1 Receptor (IGF1R), IGF1R (gene 3480) (UniProt P08069) (assay: NVS_ENZ_hIGF1R: NovaScreen (NVS) Enzymatic Assay for human Insulin-like Growth Factor 1 Receptor (IGF1R)).
Protocol: NVS_ENZ_hIGF1R is a biochemical, single-readout assay that uses extracted gene-proteins in a cell-free assay. Measurements were taken 1 hour after chemical dosing in a 384-well plate.NVS_ENZ_hIGF1R is one of one assay component(s) measured or calculated from the NVS_ENZ_hIGF1R assay. It is designed to make measurements of enzyme activity, a form of enzyme reporter, as detected with fluorescence intensity signals by Fluorescence and electrophoretic mobility shift technology.Data from the assay component NVS_ENZ_hIGF1R was analyzed into 1 assay endpoint. This assay endpoint, NVS_ENZ_hIGF1R, was analyzed in the positive analysis fitting direction relative to DMSO as the negative control and baseline of activity. Using a type of enzyme reporter, loss-of-signal activity can be used to understand changes in the enzymatic activity as they relate to the gene IGF1R. Furthermore, this assay endpoint can be referred to as a primary readout, because this assay has produced multiple assay endpoints where this one serves a enzymatic activity function. To generalize the intended target to other relatable targets, this assay endpoint is annotated to the kinase intended target family, where the subfamily is receptor tyrosine kinase.
Binding assays used specific radioligands (tritiated, iodinated) with non-radioactive competitive displacement ligands in agonist or antagonist protocols (as indicated) and various reference compounds and inhibitors to titrate specific binding to receptors and transporters. Most enzyme assays (CYPs, kinases, phosphatases, proteases, HDACs) used recombinant protein and specific substrates (fluorescence mostly, some colorimetric and radioactive) and inhibitors, followed by a biochemical separation of substrate and product. All assays for the biochemical HTS were initially run in duplicate at a single concentration (10 uM for CYP450 assays and 25 uM for all others). Assay-chemical combinations meeting a pre-defined threshold (e.g., 30% inhibition and other criteria defined below) were then run in singleton concentration-response format with maximum concentration of 20 uM for CYPs and 50 uM for all others. Each assay was run with positive and negative controls, and concurrent controls on every plate. The follow-up (secondary) screen tested active chemical-pairs in concentration series, as well as a few additional assays not tested in the primary screen, some selected negative inactives, and several cases re-run in the concentration series for confirmatory purposes.

Sequence of human Insulin-like Growth Factor 1 Receptor (IGF1R), IGF1R (gene 3480) (P08069 whole entry, looked up): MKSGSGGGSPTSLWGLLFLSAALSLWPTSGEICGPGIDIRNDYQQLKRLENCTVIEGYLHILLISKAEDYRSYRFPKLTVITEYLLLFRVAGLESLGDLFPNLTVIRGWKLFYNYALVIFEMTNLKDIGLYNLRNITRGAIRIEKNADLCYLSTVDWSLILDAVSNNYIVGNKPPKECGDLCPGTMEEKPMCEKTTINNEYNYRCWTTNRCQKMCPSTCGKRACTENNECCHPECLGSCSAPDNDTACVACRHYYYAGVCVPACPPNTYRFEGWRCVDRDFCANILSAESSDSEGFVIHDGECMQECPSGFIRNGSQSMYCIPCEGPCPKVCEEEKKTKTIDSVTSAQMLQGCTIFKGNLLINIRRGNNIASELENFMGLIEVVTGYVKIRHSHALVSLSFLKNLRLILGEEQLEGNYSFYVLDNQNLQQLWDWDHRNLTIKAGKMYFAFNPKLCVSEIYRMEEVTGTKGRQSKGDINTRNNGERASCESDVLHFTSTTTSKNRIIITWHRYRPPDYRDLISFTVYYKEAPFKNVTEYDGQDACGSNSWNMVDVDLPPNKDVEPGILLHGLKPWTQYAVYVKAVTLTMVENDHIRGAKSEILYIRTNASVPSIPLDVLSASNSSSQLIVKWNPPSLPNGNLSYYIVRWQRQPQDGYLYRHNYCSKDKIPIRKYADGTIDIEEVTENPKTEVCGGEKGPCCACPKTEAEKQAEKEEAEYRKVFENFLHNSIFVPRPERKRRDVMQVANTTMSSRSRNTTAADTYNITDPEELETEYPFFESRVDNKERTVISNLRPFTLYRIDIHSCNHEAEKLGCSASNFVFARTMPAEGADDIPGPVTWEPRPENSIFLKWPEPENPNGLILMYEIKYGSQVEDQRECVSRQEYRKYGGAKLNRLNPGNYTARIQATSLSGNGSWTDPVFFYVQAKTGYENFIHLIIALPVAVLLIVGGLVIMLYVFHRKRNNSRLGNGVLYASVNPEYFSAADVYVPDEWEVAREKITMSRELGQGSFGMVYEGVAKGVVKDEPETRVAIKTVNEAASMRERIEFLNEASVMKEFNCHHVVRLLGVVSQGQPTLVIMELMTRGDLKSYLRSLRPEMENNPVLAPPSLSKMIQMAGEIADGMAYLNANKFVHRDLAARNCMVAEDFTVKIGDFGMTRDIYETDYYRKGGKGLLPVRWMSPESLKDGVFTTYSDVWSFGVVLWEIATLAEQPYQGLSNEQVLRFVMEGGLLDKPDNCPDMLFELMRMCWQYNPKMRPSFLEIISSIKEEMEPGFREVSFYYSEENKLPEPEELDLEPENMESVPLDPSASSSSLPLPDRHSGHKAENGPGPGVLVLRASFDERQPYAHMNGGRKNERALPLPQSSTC

Row | Structure (SMILES) | outcome | AC50
1 | CC(C)(C)c1cc(O)ccc1O | inactive | 
2 | CN(C)[C@@H]1C(=O)C(C(N)=O)=C(O)[C@@]2(O)C(=O)C3=C(O)c4c(O)cccc4[C@@](C)(O)[C@H]3[C@H](O)[C@@H]12 |  | 39.4 µM (active)
3 | CC(C)C(=O)OCC(C)(C)C(OC(=O)C(C)C)C(C)C (stereo unspecified) | inactive | 
4 | O=C(N[C@H]1CN2CCC1CC2)c1ccc2c(c1)OCCO2 | inactive | 
5 | Clc1cccc(Cl)c1 | inactive | 
6 | CCC1(c2ccccc2)C(=O)N=C(O)NC1=O (stereo unspecified) | inactive | 
